Measurements as given in ChEMBL document CHEMBL3988442, “University of Dundee, Small-Polar-MMV Screening Library” (2021).

What follows are molecules tested against AMP-activated protein kinase, AMPK (Homo sapiens) (UniProt P54646+O43741+P54619+Q9UGJ0+Q9Y478+Q13131+Q9UGI9) (assay: AMP-dependent Kinase enzyme assay. An in vitro enzyme assay that detects ADP turnover that is directly proportional to AMPK activity. This uses naive AMPK that is activated during the assay with MK-8722). Settings: 30 µM.
Assay type: functional
Parameters: scale not given: direction of the effect not stated beside the values
`Cn1cccc1CN(C(=O)CC(CC(=O)O)c1cccs1)C1CC1` (stereo not given) gave a Percent Effect of -2.3%.
With `Cn1ccc(N2CCCC(NC(=O)c3ccsc3)C2=O)n1` (stereo not given) the Percent Effect was -4.2%.
Work on `CC(Cn1cncc1-c1cnn(Cc2ccccc2)c1)N1CCCCC1` (stereo not given) yielded a Percent Effect of 7.07%.
`CCCn1cc(-c2cc(C(=O)N(C)C)c3ccc(OC)cc3n2)cn1` gave a Percent Effect of 8.93%.
`Cc1nc(C)c(C(C)NCc2cnc(N3CCOCC3)nc2)s1` (stereo not given) was tested, and the Percent Effect was 7.71%.
With `COCc1cc(N(C)Cc2cc(C(C)(C)C)n[nH]2)ncn1` the Percent Effect was -7.3%.
`NC(=O)CC1CCCN(c2cncc(OCc3ccccc3)n2)C1` (stereo not given) gave a Percent Effect of 20.7%.
Molecule `CN1CCN(c2ccc(F)cc2NC(=O)NCCn2ccnc2)CC1` has a Percent Effect of 12.1%.
With `O=C(c1nnn(-c2ccc(Cl)cc2)n1)N(CCO)Cc1ccccc1` the Percent Effect was 3.07%.
In the case of `O=C(NCc1nc[nH]n1)c1cc(COc2ccccc2F)[nH]n1`, the Percent Effect is reported as -3.43%.
Work on `Cc1nccc(CN2Cc3nccn3CC2c2ccccc2)n1` (stereo not given) yielded a Percent Effect of 15%.
`CCc1ccc(CCn2cnc(C#N)n2)cc1` gave a Percent Effect of -0.907%.
For `O=C(c1cncc(NCC2COc3ccccc3C2)n1)N1CCCC1` (stereo not given), the Percent Effect was 8.04%.
Work on `CN(C)c1ccc(C(=O)N2CCC(c3cc4ncccc4[nH]3)CC2)cc1` yielded a Percent Effect of 21.8%.
Molecule `CS(=O)(=O)c1ccccc1NC(=O)N[C@@H]1c2ccccc2C[C@@H]1O` has a Percent Effect of 6.87%.
`O=C(NCc1ccc(OCC2CC2)nc1)C1COc2ccccc2O1` (stereo not given) gave a Percent Effect of -1.03%.
Work on `CCc1ccccc1OCCN(C)C(=O)CCN1CCCO1` yielded a Percent Effect of -7.88%.
For `CCc1noc(C(C)Sc2nnc(C3CC3)n2CC(N)=O)n1` (stereo not given), the Percent Effect was -8.4%.
`COc1cc(C)c(S(=O)(=O)CC(=O)N(C)C2CC2)cc1OC` gave a Percent Effect of 2.73%.
Molecule `CN(CCc1ncnn1-c1ccccc1Cl)C1CCS(=O)(=O)C1` (stereo not given) has a Percent Effect of -10%.
